# Test results taken from the supplement of paper PMC8253809.
# “And” between values parts separate entries of the source, which are not always exact repeats. Identical values can stand only once.
# Legend:
# Test in all cases: growth inhibition (% activity, log2 RLU normalised to DMSO / staurosporine); higher = more growth inhibition
# Details in all cases: 33 µM
# DIPGX29 = tested on: DIPGX29 (H3.3 K27M diffuse intrinsic pontine glioma line)
# Procedure, shortened: (§1)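 Approved drugs were tested in triplicate at a single final concentration of about 33 μM for 7 days at 37 °C, 5% CO2, on pHGG cell lines and H9-derived neural stem cells. Readout was CellTiter-Glo luminescence, log2-transformed and scaled per plate to % activity between solvent and positive control wells. The median over replicates gives the growth-inhibition value.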
# DIPGX37 = tested on: DIPGX37 (H3.3 K27M diffuse intrinsic pontine glioma line)
# Procedure, shortened: as §1
# DIPGX7 = tested on: DIPGX7 (H3.3 K27M diffuse intrinsic pontine glioma line)
# Procedure, shortened: as §1
# DIPGX9 = tested on: DIPGX9 (diffuse intrinsic pontine glioma line)
# Procedure, shortened: as §1
# HGGX39 = tested on: HGGX39 (paediatric high-grade glioma line)
# Procedure, shortened: as §1
# HGGX6 = tested on: HGGX6 (H3.3 G34R paediatric high-grade glioma line)
# Procedure, shortened: as §1
# HNSC = tested on: HNSC
# Procedure, shortened: as §1
# SUDIPGIV = tested on: SUDIPGIV (diffuse intrinsic pontine glioma line)
# Procedure, shortened: as §1
# SUDIPGVI = tested on: SUDIPGVI (diffuse intrinsic pontine glioma line)
# Procedure, shortened: as §1
# SUDIPGXIII = tested on: SUDIPGXIII (diffuse intrinsic pontine glioma line)
# Procedure, shortened: as §1
SMILES,growth inhibition (DIPGX29),growth inhibition (DIPGX37),growth inhibition (DIPGX7),growth inhibition (DIPGX9),growth inhibition (HGGX39),growth inhibition (HGGX6),growth inhibition (HNSC),growth inhibition (SUDIPGIV),growth inhibition (SUDIPGVI),growth inhibition (SUDIPGXIII)
c1ccc(-c2ccc(C(c3ccccc3)n3ccnc3)cc2)cc1 (stereo not given),3.65%,2.9%,5.02%,5.27%,9.63%,5.19%,11.5%,13.7%,2.63%,-0.141%
Cc1ccccc1C(OCCN(C)C)c1ccccc1 (stereo not given),-0.515%,0.826%,-0.00592%,1.44%,2.28%,1.66%,-1.91%,0.0322%,0.905%,1.58%
C[C@H](CS)C(=O)N1CCC[C@H]1C(=O)O,0.445%,-0.171%,1.27%,1.57%,1.84%,-1.72%,2.42%,-0.14%,-0.111%,-0.989%
O.O=[Si]=O.O=[Si]=O.O=[Si]=O.O=[Si]=O.[O]=[Mg].[O]=[Mg].[O]=[Mg],-0.0369%,-0.00885%,-1.3%,0.668%,1.22%,0.613%,-1.22%,0.589%,0.8%,0.62%
Cn1c([N+](=O)[O-])cnc1COC(N)=O,0.121%,3.86%,2.76%,0.536%,2.55%,-0.567%,7.72%,2.41%,2.16%,0.864%
CCCSc1ccc2[nH]c(NC(=O)OC)nc2c1,7.72%,7.1%,6.94%,11.9%,15.5%,7.25%,61.3%,19%,-3.32%,4.87%
CC(C)CN(C[C@@H](O)[C@H](Cc1ccccc1)NC(=O)O[C@H]1CO[C@H]2OCC[C@H]21)S(=O)(=O)c1ccc(N)cc1,-2.82%,-0.683%,-0.244%,-0.934%,-1.58%,0.0431%,-4.53%,-3.11%,-1.79%,1.1%
NC(=O)c1cnccn1,-1.43%,0.819%,-1.41%,-0.339%,-2.81%,1.4%,-0.255%,-2.49%,0.0834%,1%
Cc1nc(-c2ccc(OCC(C)C)c(C#N)c2)sc1C(=O)O,0.052%,-0.105%,1.2%,1.34%,2.02%,3.15%,-1.07%,-0.558%,-0.306%,1.95%
COCCCOc1cc(C[C@@H](C[C@H](N)[C@@H](O)C[C@H](C(=O)NCC(C)(C)C(N)=O)C(C)C)C(C)C)ccc1OC,2.63%,-0.699%,1.89%,6.01%,3.87%,1.44%,2.36%,-3.1%,2.75%,0.132%
OCCOCCN1CCN(C2=Nc3ccccc3Sc3ccccc32)CC1,0.62%,0.529%,4.12%,1.36%,2.86%,2.19%,0.74%,-0.167%,-0.798%,1.66%
COc1ccc2[nH]cc(CCNC(C)=O)c2c1,-2.35%,-0.423%,-1.32%,-1.49%,-1.11%,-2.19%,-1.52%,-1.67%,-0.827%,-1.28%
CCCC(=O)O[C@]1(C(=O)COC(C)=O)CC[C@H]2[C@@H]3C[C@H](F)C4=CC(=O)C=C[C@]4(C)[C@@]3(F)[C@@H](O)C[C@@]21C,1.5%,1.44%,-0.393%,2.91%,2.12%,0.881%,-3.23%,-4.91%,-0.161%,1.12%
CC1OC(n2cc(F)c(=O)[nH]c2=O)C(O)C1O (stereo not given),-0.415%,1.44%,-1.58%,1.19%,-0.346%,1.76%,-0.812%,2.36%,0.29%,1.21%
Nc1nc(CC(=O)Nc2ccc(CCNC[C@H](O)c3ccccc3)cc2)cs1,0.527%,0.899%,-0.176%,0.63%,1.04%,-0.0848%,-1.35%,-0.627%,0.0605%,0.226%
CNC(=C[N+](=O)[O-])NCCSCc1csc(CN(C)C)n1,-0.765%,-2.32%,-0.581%,0.0593%,0.382%,0.506%,-0.992%,-0.124%,0.207%,0.421%
Nc1nc2c(ncn2COC(CO)CO)c(=O)[nH]1,-0.593%,2.32%,-1.01%,1.05%,1.32%,1.03%,-1.32%,-0.797%,-0.103%,1.94%
CCCCCCCCOc1ccccc1C(=O)Nc1ccc(C(=O)OCC[N+](C)(CC)CC)cc1,1.1%,-1.75%,3.53%,2.15%,53.7%,10.8%,1.89%,4.07%,-1.27%,2.78%
N#CC(c1ccc(Cl)cc1)c1c(Cl)cc(-n2ncc(=O)[nH]c2=O)cc1Cl (stereo not given),-3.67%,-2.44%,-2.85%,-2.54%,-2.75%,-3.94%,-1.15%,-2.27%,-3.68%,0.254%
Cc1cc(NS(=O)(=O)c2ccc(N)cc2)no1,-4.18%,-1.05%,-1.62%,-1.67%,-2.37%,-4.13%,1.76%,-3.28%,-3.16%,-0.124%
Nc1nc(=O)n([C@@H]2CS[C@H](CO)O2)cc1F,0.68%,3.05%,1.33%,1.75%,1.6%,0.276%,0.206%,-0.429%,2.25%,-2.25%

SMILES,growth inhibition (DIPGX29),growth inhibition (DIPGX37),growth inhibition (DIPGX7),growth inhibition (DIPGX9),growth inhibition (HGGX39),growth inhibition (HGGX6),growth inhibition (HNSC),growth inhibition (SUDIPGIV),growth inhibition (SUDIPGVI),growth inhibition (SUDIPGXIII)
CCCc1nc(C(C)(C)O)c(C(=O)OCc2oc(=O)oc2C)n1Cc1ccc(-c2ccccc2-c2nnn[nH]2)cc1,-1%,0.0168%,-0.622%,0.493%,-1.5%,-3.62%,12.4%,-1.28%,-2.12%,-2.02%
COc1ccc2cccc(CCNC(C)=O)c2c1,-3.08%,-0.948%,-1.76%,-2.3%,-1.63%,-4.45%,-2.84%,-2.11%,-2.45%,-0.361%
CCC[C@@H]1C[C@@H](C(=O)N[C@@H]([C@H]2O[C@H](SC)[C@H](O)[C@@H](O)[C@H]2O)[C@H](C)Cl)N(C)C1,1.54% and 0.31%,0.378% and 0.388%,2.54% and -0.297%,-0.222% and -0.00863%,1.92% and 0.31%,0.389% and -3.2%,3.24% and 18.2%,2.02% and 2.11%,2.1% and -0.349%,-1.04% and -3.03%
COc1cc2nc(N(C)CCCNC(=O)C3CCCO3)nc(N)c2cc1OC (stereo not given),0.0156%,1.16%,-0.0243%,0.217%,-0.734%,1.08%,-0.343%,-0.994%,1.28%,1.78%
CCCCNC(=O)NS(=O)(=O)c1ccc(C)cc1,-0.968%,2.64%,-0.647%,1.33%,2.32%,-1.26%,8.77%,1.65%,2.09%,-0.858%
NS(=O)(=O)c1cc2c(cc1Cl)NC(C(Cl)Cl)NS2(=O)=O (stereo not given),1.16%,4.01%,3.24%,5.41%,4.4%,5.05%,-0.78%,-3.21%,2.47%,0.0927%
CC(=O)SCC(Cc1ccccc1)C(=O)NCC(=O)OCc1ccccc1 (stereo not given),1.1%,2.25%,1.03%,1.31%,1.49%,1.32%,-1.4%,-1.43%,-1.57%,-0.948%
C[N+]1(C)CCC(=C(c2ccccc2)c2ccccc2)CC1,1.61%,4.65%,2.7%,2.75%,2.04%,-0.684%,23.1%,4.27%,8.89%,1.56%
Nc1ccn(C[C@@H](CO)OCP(=O)(O)O)c(=O)n1,1.21%,2.43%,1.32%,1.05%,-0.556%,-0.434%,3.12%,2.09%,1.15%,1.19%
N=C(N)N,-0.83%,2.64%,1.54%,0.0493%,0.625%,-0.897%,7.78%,1.72%,-0.000495%,-1.47%
Cc1cc(=O)[nH]c(=S)[nH]1,0.66%,-0.151%,2.93%,1.41%,3.23%,0.504%,4.39%,2.24%,4.36%,1.21%
COc1cc2c(cc1OC)C(=O)C(CC1CCN(Cc3ccccc3)CC1)C2 (stereo not given),4.4%,-6.1%,3.13%,-1.15%,-1.59%,0.576%,9.45%,-1.23%,-7.35%,-4.73%
CC1(C)S[C@@H]2[C@H](NC(=O)C(C(=O)O)c3ccccc3)C(=O)N2[C@H]1C(=O)O (stereo not given in full),0.227%,2.06%,0.432%,0.809%,2.53%,1.87%,0.956%,-0.316%,3.27%,0.516%
CN1CCN(c2cc3c(cc2F)c(=O)c(C(=O)O)cn3-c2ccc(F)cc2)CC1,0.274%,1.39%,0.237%,1.68%,1.58%,-0.335%,4.83%,0.444%,1.63%,0.0917%
CS(=O)(=O)c1ccc([C@@H](O)[C@@H](CF)NC(=O)C(Cl)Cl)cc1,3.83%,-0.106%,1.63%,2.53%,12.9%,5.33%,15.9%,24.6%,2.59%,38%
O=C1N=C(O)NC1(c1ccccc1)c1ccccc1,0.482% and -0.485%,2.42% and 3.19%,1.26% and 0.465%,0.659% and -0.0101%,1.57% and 1.18%,2.58% and 1.56%,0.737% and -1.81%,-0.112% and -1.42%,1.87% and 2.15%,-17.1%
COc1ccc(C(=O)CC(=O)c2ccc(C(C)(C)C)cc2)cc1,-1.88%,-1.81%,-1.16%,-0.752%,-2.78%,-0.501%,-0.539%,-0.769%,-2.64%,-0.991%
Cc1ncc([N+](=O)[O-])n1CC(O)CCl (stereo not given),1.6%,-0.696%,3.64%,1.89%,2.83%,1.22%,6.21%,1.59%,4.35%,0.346%
CC[C@H]1OC(=O)[C@H](C)[C@@H](O[C@H]2C[C@@](C)(OC)[C@@H](O)[C@H](C)O2)[C@H](C)[C@@H](O[C@@H]2O[C@H](C)C[C@H](N(C)C)[C@H]2O)[C@](C)(OC)C[C@@H](C)C(=O)[C@H](C)[C@@H](O)[C@]1(C)O,-1.86%,0.02%,-2.66%,-0.349%,1.64%,0.562%,-3.32%,-2.12%,-0.602%,-13%
[I-].[K+],-0.931%,-0.668%,-0.00688%,-0.676%,0.215%,-4.01%,20.4%,-0.567%,-0.261%,-4.16%
